Compound activity as filed in PubChem.
PD-1 reversal: activators reversing PD-1 mediated T-cell inhibition | primary human CD4 T cells, PD-L1 beads, CellTiter-Glo 96 h | activation, % (no concentration beside the values) | 29,000 tested, under 10 active | AID 2316; call rule not given here
NOMO-1 viab: STK33 inhibitor candidate reducing NOMO-1 cell viability | inhibition, % (no concentration beside the values) | NOMO-1 AML viability, CellTiter-Glo luminescence, 72 h | 37,000 compounds, 7.5% hits; in the data active means inhibition above about 80%
STK33 kin inh: inhibitors of human STK33 kinase; Q9BYT3; ADP-Glo luminescence, MBP substrate; inhibition, % at 12.5 µM; 27,000 compounds, 0.44% hits; in the data active means inhibition above about 20%
Target sequence (Q9BYT3 whole entry, looked up): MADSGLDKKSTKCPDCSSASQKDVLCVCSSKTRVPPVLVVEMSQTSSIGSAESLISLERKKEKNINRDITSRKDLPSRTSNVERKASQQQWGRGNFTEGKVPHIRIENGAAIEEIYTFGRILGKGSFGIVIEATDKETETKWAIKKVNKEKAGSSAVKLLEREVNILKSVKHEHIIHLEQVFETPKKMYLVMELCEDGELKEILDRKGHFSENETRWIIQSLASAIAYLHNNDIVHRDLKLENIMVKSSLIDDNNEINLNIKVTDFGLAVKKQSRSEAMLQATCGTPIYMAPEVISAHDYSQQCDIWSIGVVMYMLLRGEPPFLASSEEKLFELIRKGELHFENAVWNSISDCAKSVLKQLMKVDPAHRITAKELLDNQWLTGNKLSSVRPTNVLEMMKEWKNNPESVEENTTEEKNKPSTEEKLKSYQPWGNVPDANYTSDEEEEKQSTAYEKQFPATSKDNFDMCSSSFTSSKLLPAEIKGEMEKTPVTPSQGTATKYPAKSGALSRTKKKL
Large screens that a line does not name were inactive. Many of the other results were omitted from the sample, so hits are more common in it than they were.

C[C@H]1CN([C@@H](C)CO)C(=O)c2cc(NC(=O)CCN3CCOCC3)ccc2O[C@@H]1CN(C)Cc1ccc(-c2ccccc2)cc1	none (no result: PD-1 reversal, STK33 kin inh)
Cc1ccc(S(=O)(=O)Nc2ccc3c(c2)CC(=O)N([C@@H](C)CO)C[C@H](C)[C@H](CN(C)Cc2ccc(-c4ccccc4)cc2)O3)cc1	none (no result: PD-1 reversal)
Cc1ccc(S(=O)(=O)Nc2ccc3c(c2)C(=O)N([C@H](C)CO)C[C@H](C)[C@@H](CN(C)Cc2ccc(Oc4ccccc4)cc2)O3)cc1	none (no result: STK33 kin inh)
C[C@@H]1CN([C@@H](C)CO)C(=O)c2cccc(NC(=O)Nc3ccc(F)cc3)c2O[C@H]1CN(C)Cc1ccc(C(F)(F)F)cc1	NOMO-1 viab 103 (no result: STK33 kin inh)
COc1ccc(-c2nnc(SCC(=O)Nc3ccc(Cl)cc3Cl)n2-c2ccccc2)cc1OC	none
Cc1ccc([N+](=O)[O-])cc1N(CC(=O)Nc1cccc(F)c1)S(C)(=O)=O	none (no result: PD-1 reversal)
CNC[C@H]1Oc2ccc(NC(=O)C3CC3)cc2CC(=O)N([C@@H](C)CO)C[C@@H]1C	none
C[C@@H]1CN([C@H](C)CO)C(=O)c2cccc(NC(=O)c3cnccn3)c2O[C@H]1CN(C)Cc1ccc(Cl)c(Cl)c1	NOMO-1 viab 95.8 (no result: STK33 kin inh)
C[C@@H]1CN([C@@H](C)CO)C(=O)c2cc(NC(=O)Nc3ccc(C(F)(F)F)cc3)ccc2O[C@@H]1CN(C)C(=O)Nc1ccccc1	none (no result: PD-1 reversal, STK33 kin inh)
Cc1ccc(NC(=O)COc2ccc3cc(-c4ccc(Cl)cc4)c(=O)oc3c2)cc1	none
C=C1C(=O)O[C@@H]2/C=C(/C)[C@@H]3C/C=C(/C[C@@H](OC(=O)/C(=C/CO)CO)[C@@H]12)C[C@@](O)(C(C)C)C(=O)O3	NOMO-1 viab 107
COc1ccc(NC(=O)Nc2ccc3c(c2)C(=O)N([C@@H](C)CO)C[C@H](C)[C@H](CN(C)Cc2ccc(C(=O)Nc4ccccc4N)cc2)O3)cc1	none (no result: STK33 kin inh)
COc1cc(OC)c2ccc(=O)oc2c1CC(O)C(C)(C)O (stereo not given)	none
Cc1nc2c(o1)N(c1ccccc1)C(N)=C(C#N)C2c1c(Cl)nn(-c2ccccc2)c1C (stereo not given)	NOMO-1 viab inconclusive (no result: STK33 kin inh)
C[C@H](CO)N1C[C@H](C)[C@H](CN(C)S(=O)(=O)c2ccccc2)Oc2ccc(NC(=O)Nc3ccc4c(c3)OCO4)cc2CC1=O	NOMO-1 viab 126
Cc1cc(N(CC(=O)Nc2ccc(F)c(Cl)c2)S(C)(=O)=O)ccc1Br	NOMO-1 viab 93
COC(=O)COc1cccc(NC(=O)c2ccc(Br)cc2)c1	NOMO-1 viab 119
CC(=O)c1cccc(NC(=O)CN(C2CCCCC2)S(=O)(=O)c2c(C)cc(C)cc2C)c1	none
C[C@@H]1CN([C@@H](C)CO)C(=O)Cc2cc(N(C)C)ccc2O[C@@H]1CN(C)Cc1ccc(Oc2ccccc2)cc1	NOMO-1 viab 106.3 (no result: PD-1 reversal)
O=C(COc1cccc2ccccc12)Nc1cccnc1	none
COc1ccc(C)cc1N(CC(=O)Nc1ccc(C)c(Cl)c1)S(C)(=O)=O	none (no result: PD-1 reversal)
C[C@H](CO)N1C[C@H](C)[C@@H](CN(C)Cc2ccc(Cl)c(Cl)c2)Oc2c(NC(=O)Nc3ccc4c(c3)OCO4)cccc2C1=O	NOMO-1 viab 82 (no result: PD-1 reversal, STK33 kin inh)
C[C@@H]1CN([C@@H](C)CO)C(=O)Cc2cc(NS(=O)(=O)c3ccccc3)ccc2O[C@@H]1CN(C)Cc1ccccc1	none
NC(=O)CN1C(=O)C(O)(CC(=O)c2ccncc2)c2ccccc21 (stereo not given)	none
COc1ccc(NC(=O)Nc2ccc3c(c2)C(=O)N([C@@H](C)CO)C[C@H](C)[C@@H](CN(C)S(C)(=O)=O)O3)cc1	none
Cc1cccc(NC(=O)CCn2cnc3ccccc3c2=O)c1C	none (no result: PD-1 reversal)
COc1ccc(S(=O)(=O)N(C)C[C@@H]2Oc3ccc(NC(=O)C4CCCCC4)cc3C(=O)N([C@H](C)CO)C[C@@H]2C)cc1	none (no result: STK33 kin inh)
Cc1ccc(NC(=O)CSc2nc(-c3cccs3)cc(C(F)(F)F)n2)c([N+](=O)[O-])c1	NOMO-1 viab 107.0
C[C@@H]1CN([C@H](C)CO)C(=O)c2cc(NS(=O)(=O)c3ccc(Cl)cc3)ccc2O[C@H]1CN(C)Cc1ccc(-c2ccccc2)cc1	none
C[C@@H]1CN([C@@H](C)CO)C(=O)c2cccc(NC(=O)C3CCOCC3)c2O[C@@H]1CN(C)Cc1ccc(C(=O)Nc2ccccc2N)cc1	NOMO-1 viab 126.4 (no result: STK33 kin inh)
C[C@H](CO)N1C[C@H](C)[C@H](CN(C)Cc2ccccc2)Oc2ccc(NS(=O)(=O)c3ccccc3)cc2CC1=O	none
COC(=O)c1ccc(NC(=O)CSc2ncn(-c3ccccc3)n2)cc1	none
O=C1Nc2ccc(Br)cc2/C1=C/c1cc2c([nH]1)CCCC2	STK33 kin inh 72
Cc1noc(C)c1NC(=O)Nc1ccc2c(c1)CC(=O)N([C@@H](C)CO)C[C@H](C)[C@@H](CN(C)S(=O)(=O)c1ccc(Cl)cc1)O2	none
COc1ccc(CN(C)C[C@H]2Oc3c(NC(=O)Nc4ccc(C(F)(F)F)cc4)cccc3C(=O)N([C@H](C)CO)C[C@H]2C)cc1	NOMO-1 viab 95 (no result: STK33 kin inh)
C[C@@H]1CN([C@@H](C)CO)C(=O)Cc2cc(NS(C)(=O)=O)ccc2O[C@@H]1CN(C)C	none (no result: PD-1 reversal)
CCCCCCCC(O)C(O)C1CC(OC)=CC(=O)O1 (stereo not given)	none
C[C@H]1CN([C@@H](C)CO)C(=O)Cc2cc(NC(=O)Nc3ccc(C(F)(F)F)cc3)ccc2O[C@H]1CN(C)Cc1ccccc1	NOMO-1 viab 84.5 (no result: PD-1 reversal)
Cc1cc(NC(=O)Cn2nc([N+](=O)[O-])cc2C)ccc1Br	none
C[C@@H]1CCCCO[C@@H](CN(C)Cc2ccc3c(c2)OCO3)[C@@H](C)CN([C@H](C)CO)C(=O)c2cc(N(C)C)ccc2O1	none (no result: PD-1 reversal)
C[C@H]1CN([C@@H](C)CO)C(=O)Cc2cc(NS(=O)(=O)c3ccccc3)ccc2O[C@H]1CN(C)Cc1ccc(Cl)c(Cl)c1	NOMO-1 viab 100.2
Cc1noc(C)c1NC(=O)Nc1ccc2c(c1)CC(=O)N([C@@H](C)CO)C[C@@H](C)[C@@H](CN(C)Cc1ccc(-c3ccccc3)cc1)O2	none
Cc1ccc(S(=O)(=O)N(C)C[C@H]2Oc3ccc(NC(=O)Nc4ccc(C(F)(F)F)cc4)cc3CC(=O)N([C@@H](C)CO)C[C@H]2C)cc1	NOMO-1 viab 110.5
Cc1cc2nnc(SCC(=O)c3cc(C)n(Cc4ccccc4)c3C)n2c2ccccc12	NOMO-1 viab 131.2 (no result: STK33 kin inh)
CNC[C@H]1Oc2c(NS(=O)(=O)c3cccs3)cccc2C(=O)N([C@@H](C)CO)C[C@@H]1C	none (no result: STK33 kin inh)
COc1cc(O)c(CC=C(C)C)cc1C(=O)/C=C/c1ccc(O)c(CC=C(C)C)c1	NOMO-1 viab 86
COc1ccc(-c2nnc3c4ccccc4c(C)nn23)cc1S(=O)(=O)NCc1ccccc1	none
C[C@@H]1CN([C@H](C)CO)C(=O)c2cccc(NC(=O)c3cnccn3)c2O[C@@H]1CN(C)Cc1ccc(Cl)c(Cl)c1	none (no result: STK33 kin inh)
Cc1ccc(C(=O)COc2cccc(NC(=O)c3ccc(Br)cc3)c2)cc1C	none (no result: PD-1 reversal)
C[C@@]12C[C@]3(O)O[C@H](O1)[C@]1(COC(=O)c4ccccc4)[C@H]3C[C@@]12O[C@@H]1O[C@H](CO)[C@@H](O)[C@H](O)[C@H]1O	none
COC(=O)c1c(NC(=O)C(C)Oc2ccccc2F)sc2c1CCC2 (stereo not given)	none
CCCc1c(C(=O)O)c(O)cc2c1C(=O)c1c(O)cccc1C2=O	none
C[C@H]1OC(=O)c2c(O)ccc(O)c2[C@H]1O	none (no result: PD-1 reversal, NOMO-1 viab)
CS(=O)(=O)N(CC(=O)Nc1ccc(Br)c(Cl)c1)c1ccc(F)c(Cl)c1	none
COC(=O)COc1cccc(NC(=O)c2cc(OC)cc(OC)c2)c1	NOMO-1 viab 109
Cc1ccccc1CN(C)C[C@H]1OCc2cnnn2CCCC(=O)N([C@H](C)CO)C[C@H]1C	none (no result: PD-1 reversal, NOMO-1 viab)
